Source: PubChem
A selection: hits, their analogues and other compounds. The true share with any hit is near 5%.
SENP8 block-1: SENP8 (human) protease inhibition; Q96LD8; recombinant SENP8, Nedd8 substrate fluorescence; inhibition, % at 20 µM; actives 0.64% (n = 360,000); AID 602440; in the data active = inhibition mostly above about 40%, no sharp cut-off; inactive = mostly below about 27%
SENP7 inh: inhibitors of human SENP7 protease | inhibition, % at 5 µM | Q9BQF6 | actives 1.5% (n = 330,000) | recombinant SENP7, Z-RLRGG-aminoluciferin luminescence, 40 min;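 active = inhibition above about 50% at the single test dose, limit read from the data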
SENP6 block: SENP6 protease inhibition. Q9GZR1. Recombinant SENP6 catalytic domain, aminoluciferin luminescence. inhibition, % at 10 µM. actives 1.8% (n = 330,000);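 active = inhibition above about 50% at the single tested dose, limit read from the data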
Target sequence (Q9GZR1 628-1112 limits assumed): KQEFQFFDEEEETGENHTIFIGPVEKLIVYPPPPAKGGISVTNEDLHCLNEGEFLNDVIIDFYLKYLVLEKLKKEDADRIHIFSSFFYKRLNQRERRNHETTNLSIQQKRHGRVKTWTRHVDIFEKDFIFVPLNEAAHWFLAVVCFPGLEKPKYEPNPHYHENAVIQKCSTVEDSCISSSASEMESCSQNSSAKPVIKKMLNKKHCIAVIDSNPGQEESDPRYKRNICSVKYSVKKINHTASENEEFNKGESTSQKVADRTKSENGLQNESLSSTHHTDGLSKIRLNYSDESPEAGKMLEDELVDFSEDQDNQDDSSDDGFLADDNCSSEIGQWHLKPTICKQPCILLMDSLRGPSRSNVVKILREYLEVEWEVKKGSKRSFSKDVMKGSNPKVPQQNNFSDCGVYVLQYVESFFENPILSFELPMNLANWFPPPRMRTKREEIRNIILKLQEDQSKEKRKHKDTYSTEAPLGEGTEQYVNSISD
SENP8 block-2: SENP8 protease inhibition. Q96LD8. purified SENP8, Z-RLRGG-aminoluciferin cleavage, luminescence. inhibition, % at 10 µM. actives 1.2% (n = 330,000); in the data active = inhibition above about 50%
EBI2 block: antagonists of human EBI2 receptor; EBI2 beta-arrestin recruitment, luminescence, 7a,25-OHC stimulated; inhibition, % at 5 µM; actives 0.81% (n = 360,000); AID 651636; in the data active = inhibition above about 38%;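 note: enzyme fragment complementation signal reports receptor beta-arrestin coupling in cells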
AHR activator: human AHR activation; P35869; activation, % at 5 µM; actives 2.5% (n = 320,000); AHR-responsive luciferase reporter cells, luminescence; in the data active = activation above about 47%
Numbers stand for hits; n = inactive; x = no result shown.

SMILES	SENP8 block-1	SENP7 inh	SENP6 block	SENP8 block-2	EBI2 block	AHR activator
Oc1c(C(c2ccccc2Cl)N2CCCC2)ccc2cccnc12 (stereo unspecified)	n	n	n	n	51	n
Clc1nc2nc3n(c2nc1Cl)CCC3	n	n	n	n	n	n
O=C(Nc1ccc(Cl)c([N+](=O)[O-])c1)c1ccncc1	n	n	n	n	n	n
O=C1C(=Cc2ccc(F)cc2)Cc2ccccc21	n	x	x	x	n	x
CC1(C(=O)NS(=O)(=O)c2ccccc2C(F)(F)F)CCN1C(=O)CC1CCCC1 (stereo unspecified)	n	x	x	x	n	x
Cc1cccc2c(N=Nc3ccc(S(=O)(=O)Nc4cccc(Cl)c4)cc3[N+](=O)[O-])c(O)[nH]c12	47	n	n	n	n	n
Cc1nn(C)c(C)c1NS(=O)(=O)c1c(C)n[nH]c1C	n	n	n	n	n	n
CCC(CC)C(=O)Nc1cccc(C(=O)c2ccccc2)c1	n	n	n	n	n	n
O=C(CC1Nc2ccccc2NC1=O)Nc1cc(Cl)cc(Cl)c1 (stereo unspecified)	n	n	n	n	n	48
O=C(NNc1ccc([N+](=O)[O-])cn1)Nc1ccc(N=Nc2ccccc2)cc1	48.1	x	x	x	n	x
COc1ccc(C[C@@H]2OC3(C=CC(=O)C=C3)O[C@H]2Cc2ccc(OC)cc2)cc1	n	x	x	x	88	x
Cc1ccc(O)c(-c2cc(C(F)(F)F)[nH]n2)c1	n	n	n	n	n	n
Cc1cc2nc(/N=C(\N)NC(=O)N3c4ccccc4Sc4ccccc43)nc(C)c2cc1C	n	x	x	x	n	n
Cc1c(N=Nc2ccc(O)cc2)c(=O)n(-c2ccccc2)n1C	n	n	n	n	n	56
COc1ccc(C(=O)/C=C2\NCC3c4ccccc4CCN3C2=O)cc1 (stereo unspecified)	n	n	n	n	n	89
CCOC(=O)c1cccc(NC(=O)CCS(=O)(=O)c2cccc3nsnc23)c1	n	n	n	n	n	n
CCC(=O)Nc1ccc(-c2cc3ccccc3oc2=O)cc1	n	n	n	n	n	n
O=C1Nc2ccccc2C1Cc1ccccc1 (stereo unspecified)	n	n	n	n	n	n
O=C(c1cnn2c(C(F)F)cc(C3CC3)nc12)N1CCc2ccccc2C1	n	n	n	n	n	49.2
CCc1ccc(Nc2nnc(SCC(=O)Nc3sccc3C(N)=O)s2)cc1	n	n	n	n	n	60
CC(OC(=O)C1CC1C)C(=O)Nc1ccc(Cl)cn1 (stereo unspecified)	n	n	n	n	n	x
COc1ccc(CN2C(=O)c3cccc4cccc(c34)C2c2nc3ccccc3[nH]2)cc1 (stereo unspecified)	n	x	x	x	n	x
Cc1cc(NC(=S)NC(=O)CC(C)C)ccc1Br	n	n	n	n	n	64
O=C(O)CC1S/C(=N\N=C2\C(=O)Nc3ccccc32)N(c2ccc(O)cc2)C1=O (stereo unspecified)	n	n	n	n	n	n
Cc1cccc(/C=N\NC(=O)c2sccc2-n2cccc2)c1	n	n	n	n	n	64
SMILES	SENP8 block-1	SENP7 inh	SENP6 block	SENP8 block-2	EBI2 block	AHR activator
CC(/C=N/NC(=O)c1sc(N)nc1C)=C\c1ccccc1	n	69	n	n	n	n
COc1cc(OC)cc(-c2cc(N)n(S(=O)(=O)Cc3ccccc3)n2)c1	n	n	n	n	n	63
Cc1nc(C(=O)N2CCCC(Nc3ccc(C)c(C)c3)C2)cs1 (stereo unspecified)	n	n	n	n	n	x
O=C(COC(=O)CN1C(=O)COc2ccccc21)NCc1ccc(F)cc1	n	n	n	n	n	n
CNC(=S)NNC(=O)c1sc(-c2cc(C)on2)nc1C	n	n	n	n	n	73.9
COc1ccc(-c2oc3ccc(N4CCOCC4)cc3c2C#CCO)cc1	n	n	n	n	n	n
O=C(CSc1nnc(-c2ccc(O)cc2)n1Cc1ccco1)c1cccs1	n	n	n	n	n	n
COc1ccc(NC(=O)CN(C)C(=O)c2c(C)nn(Cc3ccc(C)cc3)c2Cl)cc1	n	n	n	n	n	n
Cn1c(NCc2ccco2)nc2ccccc21	n	n	n	n	n	n
CCN(CC)c1ccc(C(=O)Nc2ccccc2)cc1[N+](=O)[O-]	n	n	n	n	n	53.1
O=C(Nc1ccccc1)c1ccc(NCCc2ccccc2)c([N+](=O)[O-])c1	n	n	n	n	n	49.8
CC(C)CC(=O)NC(=S)Nc1cccc(NC(=O)c2ccccc2)c1	n	n	n	n	n	n
